Rows were chosen to be rich in hits. Some 19% of all compounds tested hit in one or more screens of this group.
SW480 rereplic: induces DNA re-replication in SW480 colon adenocarcinoma cells; 1.8% of 340,000 active; Potency, µM (highest dose often 46.1 µM), inactives show top-dose re-replication activation, actives largely listed as activators; SW480 DNA re-replication, Hoechst DNA content imaging, 48 h; further: potency means the concentration at half of the fitted maximal effect; % of control where 0% means no effect; nearly all actives have a fitted effect of over 55% in size
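First, 250 cells per well were seeded. Next, compound or vehicle (23 nL) was pinned in, plates sat 48 hr at 37 C. Finally Hoechst was added for 40 min before fluorescence scanning.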
TDP1 cell CPT: growth inhibition of DT40 Tdp1-/-;hTDP1 cells with camptothecin (screen for TDP1 inhibitors); chicken DT40 Tdp1-/-;hTDP1 cells + 20 nM CPT, ATP luminescence, 48 h; Potency, µM (titrated, usually from 46.2 µM), inactives show at the top dose activity change, negative = growth inhibition, most hits filed as inhibitors; 12% of 420,000 active; AID 686979; further: potency means the concentration at half of the fitted maximal effect; on the % scale 0 is the no-effect control and ±100 the full control effect; nearly all actives have a fitted effect of over 55% in size
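Chicken DT40 Tdp1-/- cells complemented with human TDP1, 400 cells/well, exposed to compounds plus 20 nM camptothecin for at least 48 h at 37 C; viability read as ATP content by CellTiter-Glo luminescence.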
IL1B secr inh: inflammasome signaling inhibition, IL-1 beta readout; THP-1 LPS/ATP IL-1B secretion, AlphaLISA, 16 h; hits give low values; 4.7% of 360,000 active; activity change, % at 57.5 µM; in the data active means activity change below about -50%; inconclusive means mostly about -30% to -49%; further: on the % scale 0 is the no-effect control and ±100 the full control effect
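Secreted IL-1B measured by AlphaLISA bead assay after 16 h compound exposure of THP-1 cells; compounds (final up to 57.5 uM) added 1 h before LPS (250 ng/mL) and ATP (1.25 mM) stimulation; lower signal means less secretion.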
TDP1 cell noCPT: qHTS for Inhibitors of human tyrosyl-DNA phosphodiesterase 1 (TDP1): qHTS in cells in absence of CPT | AID 686978, 2013 | DT40 Tdp1-/- hTDP1 cells, no CPT, ATP luminescence, 48 h | 15% of 420,000 active | Potency, µM (series often up to 46.2 µM), for the others: top-dose activity change, negative = growth inhibition, hits mostly inhibitors; further: potency means the concentration at half of the fitted maximal effect; on the % scale 0 is the no-effect control and ±100 the full control effect; nearly all actives have a fitted effect of over 55% in size
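Growth kinetics read by CellTiter-Glo luminescence after ≥48 hr at 37 °C. Cells: DT40 Tdp1-/- stably carrying human TDP1, 400 per well, compound exposure in the absence of CPT (DMSO vehicle).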
MCF10A rerep: inducers of DNA re-replication in MCF 10A breast cells; MCF 10A DNA re-replication, Hoechst nuclear intensity, 48 h; Potency, µM (doses to about 46.1 µM), without a hit: at the top dose activity, positive = re-replication, hits mostly activators; 2.9% of 350,000 active; further: potency means the concentration at half of the fitted maximal effect; % of control where 0% means no effect; nearly all actives have a fitted effect of over 50% in size
Chronic BCR inh: inhibitors of chronic active B-cell receptor signaling; AID 493014; Potency, µM (titrated, usually from 46.1 µM), for the others: at the highest dose activity change, negative = inhibition, actives largely listed as inhibitors; 0.05% of 340,000 active; ABC-DLBCL IkBa-CBG/CBR reporter, luminescence ratio, 4 h; active means well fitted inhibition curve with a large enough effect in the signal ratio, with a control signal flat, not every such curve was filed as active; inconclusive means small, poorly fitted or top-dose-only effect, or effect the other way, or a change in a side signal; the % refers to the signal ratio;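 further: potency means the concentration at half of the fitted maximal effect; plate controls were basal doxycycline-induced cells for no effect and cells given 10 µM MG132 for full effect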
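TMD8 human ABC-DLBCL cells with doxycycline-inducible IκBα–green luciferase fusion and unfused red luciferase, in 0.5% FBS medium; compounds up to 46 uM, 4 h at 37C. Green/red luminescence ratio, filter-overlap corrected, fitted to concentration-response curves.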
* hit, by the source's call; [ ] = remark or other dose. Unless noted, the call rests on the fitted dose curve; in most records, active means well fitted curve in the direction sought with a large enough effect; inconclusive means small, poorly fitted or top-dose-only effect, or another doubt; inactive means no such curve, though single readings can be large; an effect the other way counts as inactive or inconclusive.

For Cc1ccc2sc(-c3ccc(NC(=O)c4cc(-n5cnnc5)ccc4Cl)cc3)nc2c1 the results were SW480 rereplic 14.6µM*, TDP1 cell CPT 13µM*, IL1B secr inh -15.6, TDP1 cell noCPT 9.2µM*, MCF10A rerep 2.59µM* and Chronic BCR inh 14.1%.
Screening C[C@@H](C[C@@H](O)[C@H](O)C(C)(C)O)[C@@H]1CC[C@]2(C)C3=CC[C@H]4C(C)(C)C(=O)CC[C@]4(C)[C@H]3CC[C@@]12C returned SW480 rereplic 2.1%, TDP1 cell CPT 7.31µM*, IL1B secr inh -53.2*, TDP1 cell noCPT 6.51µM*, MCF10A rerep inconclusive and Chronic BCR inh inconclusive.
Screening COc1cc(CNc2ncnc3c2ncn3[C@H]2CN(Cc3ccc(C(=O)O)cc3)C[C@@H](CO)O2)cc(OC)c1OC returned TDP1 cell CPT 0.8%, IL1B secr inh 61.0 and TDP1 cell noCPT 9.6%.
`Cc1ccc(C)c(C(O)c2ncc(-c3ccccc3F)[nH]2)c1` (stereo unspecified) gave TDP1 cell CPT inconclusive, IL1B secr inh 20.4 and TDP1 cell noCPT inconclusive.
`COc1ccccc1N1CCN(C(=O)c2cc3n(n2)C(C(F)(F)F)CC(c2ccco2)N3)CC1` (stereo unspecified) gave SW480 rereplic -0.2%, TDP1 cell CPT 14.6µM*, IL1B secr inh -15.5, TDP1 cell noCPT 18.4µM*, MCF10A rerep -13.2% and Chronic BCR inh -5.9%.
CCN(CC)CCC=C(c1cccs1)c1cccs1 was read as SW480 rereplic inconclusive, TDP1 cell CPT inconclusive, IL1B secr inh -24.0, TDP1 cell noCPT 23.1µM* and MCF10A rerep inconclusive.
Screening O=C(NC(c1ccc(Cl)cc1)c1ccsc1)C1CCN(Cc2ccc(Oc3ccccc3)cc2)CC1 (stereo unspecified) returned TDP1 cell CPT 2.59µM*, IL1B secr inh -62.5* and TDP1 cell noCPT 2.59µM*.
For COc1ccc(Cc2nnc(NCCO)[nH]c2=O)cc1OC the results were SW480 rereplic inconclusive, TDP1 cell CPT 16.4µM*, IL1B secr inh 20.8, TDP1 cell noCPT 8.2µM*, MCF10A rerep inconclusive and Chronic BCR inh 1.6%.
O=C(CNC(=O)c1ccco1)NCc1ccc2c(c1)OCO2 was read as SW480 rereplic -0.6%, TDP1 cell CPT 1.3%, IL1B secr inh 9.2, TDP1 cell noCPT 3.5%, MCF10A rerep 3.4% and Chronic BCR inh 5.0%.
Screening Cc1ccc(/C=C/C(=O)NC(=S)Nc2ccccc2C(=O)NC2CCCCC2)cc1 returned SW480 rereplic 1.8%, TDP1 cell CPT 13µM*, IL1B secr inh -10.6, TDP1 cell noCPT 11.6µM*, MCF10A rerep inconclusive and Chronic BCR inh 0.3%.
For CCCC(=O)Nc1nc2ccc(NC(=O)c3ccccc3F)cc2s1 the results were SW480 rereplic 8.2µM*, TDP1 cell CPT 1.84µM*, IL1B secr inh 11.9, TDP1 cell noCPT 2.06µM*, MCF10A rerep 6.51µM* and Chronic BCR inh inconclusive.
For S=C(Nc1ccccc1)N1CCC(Cc2ccccc2)CC1 the results were SW480 rereplic -3.4%, TDP1 cell CPT 4.11µM*, IL1B secr inh -69.2*, TDP1 cell noCPT 3.66µM*, MCF10A rerep 12.9% and Chronic BCR inh -4.5%.
For C=CCc1cc(/C=C2/NC(=S)NC2=O)cc(OC)c1O the results were SW480 rereplic 5.0%, TDP1 cell CPT 14.6µM*, IL1B secr inh -27.7, TDP1 cell noCPT 20.6µM*, MCF10A rerep 1.8% and Chronic BCR inh inconclusive.
For COc1ccc(S(=O)(=O)Nc2ccccc2C(=O)NCc2ccco2)cc1 the results were SW480 rereplic -4.3%, TDP1 cell CPT 20.6µM*, IL1B secr inh 11.9, TDP1 cell noCPT inconclusive, MCF10A rerep inconclusive and Chronic BCR inh -11.4%.
For COc1ccc(-c2nc3cnc(N(C)C)nc3n(CCC#N)c2=O)cc1 the results were TDP1 cell CPT -17.9% and TDP1 cell noCPT 5.8%.
C(=N\N(Cc1ccccc1)c1ccccc1)/c1cccnc1 was read as SW480 rereplic -9.8%, TDP1 cell CPT 4.9%, IL1B secr inh -18.7, TDP1 cell noCPT 2.9%, MCF10A rerep 24.0% and Chronic BCR inh inconclusive.
`CCOc1ccc(C(=O)Nc2ccc(N3CCCC3)cc2)cc1` gave SW480 rereplic -1.2%[9.22 µM], TDP1 cell CPT -30.0%, IL1B secr inh -12.3, TDP1 cell noCPT -23.5%, MCF10A rerep -1.9% and Chronic BCR inh -13.0%.
CCOC(=O)c1c(C)[nH]c(C2=NNC(=NC3CC3)SC2)c1C was read as SW480 rereplic -22.2%, TDP1 cell CPT inconclusive, IL1B secr inh -50.4*, TDP1 cell noCPT inconclusive, MCF10A rerep -12.8% and Chronic BCR inh -1.3%.
O=C(CNS(=O)(=O)c1ccc(Br)s1)NCCc1ccc(Cl)cc1 was read as SW480 rereplic 7.2%, TDP1 cell CPT -15.0%, IL1B secr inh -12.0, TDP1 cell noCPT inconclusive, MCF10A rerep -1.8% and Chronic BCR inh 2.5%.
Screening CCn1nc(NC(=O)c2ccncc2)c2cc3ccccc3nc21 returned SW480 rereplic 5.1%, TDP1 cell CPT 2.3%, IL1B secr inh -22.0, TDP1 cell noCPT inconclusive, MCF10A rerep inconclusive and Chronic BCR inh inconclusive.
For CC1Cc2ccccc2N1C(=O)COC(=O)c1cccc(Br)c1 (stereo unspecified) the results were SW480 rereplic -2.1%, TDP1 cell CPT -18.2%, IL1B secr inh 8.5, TDP1 cell noCPT 17.5%, MCF10A rerep -2.1% and Chronic BCR inh -3.0%.
CCc1ccc(NC(=O)Cn2cnc([N+](=O)[O-])c2)cc1 was read as SW480 rereplic 1.8%, TDP1 cell CPT 7.1%, IL1B secr inh 67.3, TDP1 cell noCPT inconclusive, MCF10A rerep -4.9% and Chronic BCR inh -10.5%.
`Cc1ccc(CNC(=O)CC2(CC3=NS(=O)(=O)c4ccccc4N3)CCCC2)cc1` gave SW480 rereplic -9.4%, TDP1 cell CPT inconclusive, IL1B secr inh -4.0, TDP1 cell noCPT inconclusive, MCF10A rerep 3.0% and Chronic BCR inh inconclusive.
`CCCn1c(N)c(C(=O)CN(C)CC(=O)Nc2c(C)cc(C)cc2C)c(=O)[nH]c1=O` gave SW480 rereplic 10.3%, TDP1 cell CPT -15.9%, IL1B secr inh 11.0, TDP1 cell noCPT inconclusive, MCF10A rerep 3.2% and Chronic BCR inh 4.9%.
For Cc1ccc(S(=O)(=O)Nc2ccc3[nH]c(=O)sc3c2)cc1C the results were TDP1 cell CPT inconclusive and TDP1 cell noCPT 16.4µM*.
`CC(C)c1c(C(=O)N(C)CC2CCCN(C)C2)cnn1-c1nccc(-c2cccs2)n1` (stereo unspecified) gave TDP1 cell CPT inconclusive and TDP1 cell noCPT -17.9%.

Screening data: PubChem BioAssay, National Center for Advancing Translational Sciences (NCATS)
